Measurements: PubChem BioAssay AID1159580 (chemical genetic matrix, 2015)
Among all 5,500 compounds or so, about 2,000 (36%) were called active. About 18% were inconclusive and are not listed. Cut-off read from the data, not from the text of the source: active = normalized growth mostly below about 0.91 (no sharp cut-off); inconclusive = no clear call, values can overlap the other calls; inactive = mostly above about 0.92. The list shows a part of the results.

Assay: chemical genetic growth profiling, strain panel (AID 1159580);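 note: tested at 20 µM; growth read once vehicle control cultures reached saturation at 30 °C; 1 = growth at the plate median or of vehicle wells; lower values mean less growth of the strain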
Settings: S. cerevisiae deletion strains, growth OD

Measured: normalized growth

C[C@]12CCC(=O)C=C1CC[C@@H]1[C@@H]2CC[C@]2(C)C(=O)CC[C@@H]12
inactive: locus YAL040C, strain CLN3, stronger effect = lower value 1.01 | locus YCL061C, strain MRC1 (second series), stronger effect = lower value 0.994 | locus YDR150W, strain NUM1, stronger effect = lower value 0.988 | locus YDR363W, strain ESC2, stronger effect = lower value 0.999 | locus YER002W, strain NOP16, stronger effect = lower value 0.99 | locus YGR078C, strain PAC10, stronger effect = lower value 0.987 | locus YJR075W, strain HOC1, stronger effect = lower value 0.991 | locus YNL128W, strain TEP1, stronger effect = lower value 0.996 | locus YNL175C, strain NOP13, stronger effect = lower value 0.997 | locus YNL197C, strain WHI3, stronger effect = lower value 0.997 | locus YNL224C, strain SQS1, stronger effect = lower value 1.01 | locus YOR083W, strain WHI5 (second series), stronger effect = lower value 0.924 | locus YPL241C, strain CIN2, stronger effect = lower value 0.997
